The supplement of paper PMC11732987, “Enantioselective OTUD7B fragment discovery through chemoproteomics screening and high-throughput optimisation” (Communications Chemistry, 2025)

Columns and labels:
Assay in all cases: log2 ratio of Biotin-Ahx-Ub-VS probe labelling (fragment/DMSO); higher = less target engagement (more negative = stronger competition), active = hit call of the paper (q ≤ 0.05, log2 ratio ≤ -1)
Conditions in all cases: compound concentration: 200 uM; treatment time: 3 h
OTUD6B = biological target: T1, OTUD6B (UniProt Q8N6M0)
T1 sequence (whole entry): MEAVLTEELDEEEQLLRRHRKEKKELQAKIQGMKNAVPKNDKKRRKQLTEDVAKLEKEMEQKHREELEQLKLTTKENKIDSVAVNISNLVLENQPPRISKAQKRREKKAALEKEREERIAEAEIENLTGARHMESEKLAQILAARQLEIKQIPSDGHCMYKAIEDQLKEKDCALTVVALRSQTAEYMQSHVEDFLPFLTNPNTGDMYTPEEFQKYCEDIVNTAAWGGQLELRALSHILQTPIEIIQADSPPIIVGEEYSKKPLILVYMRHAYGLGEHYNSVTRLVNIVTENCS
Outline: (§1)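 HEK293T lysate (495 µg per sample, in Tris/CHAPS/IGEPAL buffer with protease inhibitors) was treated in triplicate with fragment at 200 µM or with DMSO for 3 h. It was then treated with Biotin-Ahx-Ub-VS (0.5 µM final) for 1 h. Labelled DUBs were NeutrAvidin-enriched, digested with LysC and trypsin, and run by diaPASEF LC-MS/MS. Spectronaut label-free quantities were global-median-normalised. Values are average log2 ratios fragment/DMSO by unpaired t-test, using proteins with ≥2 unique peptides.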

OTUD7B = biological target: T2, OTUD7B (UniProt Q6GQQ9)
T2 sequence (whole entry): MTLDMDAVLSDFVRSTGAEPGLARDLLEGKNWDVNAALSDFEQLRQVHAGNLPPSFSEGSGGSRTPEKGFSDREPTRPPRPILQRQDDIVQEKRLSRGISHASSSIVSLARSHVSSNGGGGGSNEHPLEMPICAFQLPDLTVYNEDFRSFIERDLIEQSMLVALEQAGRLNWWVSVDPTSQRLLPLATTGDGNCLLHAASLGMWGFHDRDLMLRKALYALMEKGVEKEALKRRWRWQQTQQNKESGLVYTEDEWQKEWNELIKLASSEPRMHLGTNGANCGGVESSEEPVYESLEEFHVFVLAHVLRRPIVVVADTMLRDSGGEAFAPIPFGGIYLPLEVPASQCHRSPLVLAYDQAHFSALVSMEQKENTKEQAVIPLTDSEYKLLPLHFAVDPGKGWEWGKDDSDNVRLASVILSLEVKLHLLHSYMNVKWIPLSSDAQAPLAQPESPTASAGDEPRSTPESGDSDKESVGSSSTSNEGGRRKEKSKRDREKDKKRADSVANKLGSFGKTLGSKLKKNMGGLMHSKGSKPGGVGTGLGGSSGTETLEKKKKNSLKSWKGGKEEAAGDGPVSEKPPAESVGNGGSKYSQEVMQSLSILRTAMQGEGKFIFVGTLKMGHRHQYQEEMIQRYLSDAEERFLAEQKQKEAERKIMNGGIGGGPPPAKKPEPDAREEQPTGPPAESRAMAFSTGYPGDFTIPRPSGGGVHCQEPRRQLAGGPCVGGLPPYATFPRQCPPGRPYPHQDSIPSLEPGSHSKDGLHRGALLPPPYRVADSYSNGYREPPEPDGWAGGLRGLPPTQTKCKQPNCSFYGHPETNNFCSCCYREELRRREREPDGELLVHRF
Outline: as §1

PRPF8 = PRPF8 (UniProt Q6P2Q9)
Outline: as §1

PSMD7 = biological target: T3, PSMD7 (UniProt P51665)
T3 sequence (whole entry): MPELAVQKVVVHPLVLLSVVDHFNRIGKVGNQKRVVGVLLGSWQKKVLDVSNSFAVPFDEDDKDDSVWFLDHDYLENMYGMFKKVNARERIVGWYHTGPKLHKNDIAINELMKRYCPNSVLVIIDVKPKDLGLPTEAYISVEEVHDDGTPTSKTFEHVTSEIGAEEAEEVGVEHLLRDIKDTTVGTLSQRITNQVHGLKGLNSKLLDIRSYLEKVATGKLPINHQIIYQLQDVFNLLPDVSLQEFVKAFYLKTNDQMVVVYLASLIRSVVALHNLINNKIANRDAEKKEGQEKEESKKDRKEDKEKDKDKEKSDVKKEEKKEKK
Outline: as §1

UCHL1 = UCHL1 (UniProt P09936)
Outline: as §1

UCHL3 = biological target: T4, UCHL3 (UniProt P15374)
T4 sequence (whole entry): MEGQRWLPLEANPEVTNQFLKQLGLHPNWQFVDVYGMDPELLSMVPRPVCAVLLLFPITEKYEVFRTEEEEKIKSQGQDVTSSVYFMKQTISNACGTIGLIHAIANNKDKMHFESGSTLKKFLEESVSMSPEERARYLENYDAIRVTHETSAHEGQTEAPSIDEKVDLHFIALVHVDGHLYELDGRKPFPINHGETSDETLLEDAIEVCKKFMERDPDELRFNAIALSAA
Outline: as §1

UCHL5 = biological target: T5, UCHL5 (UniProt Q9Y5K5)
T5 sequence (whole entry): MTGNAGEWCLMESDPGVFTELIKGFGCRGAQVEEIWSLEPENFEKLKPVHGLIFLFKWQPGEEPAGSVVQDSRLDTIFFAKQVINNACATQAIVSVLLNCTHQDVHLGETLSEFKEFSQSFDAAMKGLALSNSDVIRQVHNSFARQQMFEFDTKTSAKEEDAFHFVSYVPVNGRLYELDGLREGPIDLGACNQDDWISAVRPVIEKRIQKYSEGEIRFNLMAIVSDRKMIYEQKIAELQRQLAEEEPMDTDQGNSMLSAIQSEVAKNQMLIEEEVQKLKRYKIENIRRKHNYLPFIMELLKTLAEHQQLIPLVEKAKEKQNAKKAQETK
Outline: as §1

USP10 = USP10 (UniProt Q14694)
Outline: as §1

USP15 = biological target: T6, USP15 (UniProt Q9Y4E8)
T6 sequence (whole entry): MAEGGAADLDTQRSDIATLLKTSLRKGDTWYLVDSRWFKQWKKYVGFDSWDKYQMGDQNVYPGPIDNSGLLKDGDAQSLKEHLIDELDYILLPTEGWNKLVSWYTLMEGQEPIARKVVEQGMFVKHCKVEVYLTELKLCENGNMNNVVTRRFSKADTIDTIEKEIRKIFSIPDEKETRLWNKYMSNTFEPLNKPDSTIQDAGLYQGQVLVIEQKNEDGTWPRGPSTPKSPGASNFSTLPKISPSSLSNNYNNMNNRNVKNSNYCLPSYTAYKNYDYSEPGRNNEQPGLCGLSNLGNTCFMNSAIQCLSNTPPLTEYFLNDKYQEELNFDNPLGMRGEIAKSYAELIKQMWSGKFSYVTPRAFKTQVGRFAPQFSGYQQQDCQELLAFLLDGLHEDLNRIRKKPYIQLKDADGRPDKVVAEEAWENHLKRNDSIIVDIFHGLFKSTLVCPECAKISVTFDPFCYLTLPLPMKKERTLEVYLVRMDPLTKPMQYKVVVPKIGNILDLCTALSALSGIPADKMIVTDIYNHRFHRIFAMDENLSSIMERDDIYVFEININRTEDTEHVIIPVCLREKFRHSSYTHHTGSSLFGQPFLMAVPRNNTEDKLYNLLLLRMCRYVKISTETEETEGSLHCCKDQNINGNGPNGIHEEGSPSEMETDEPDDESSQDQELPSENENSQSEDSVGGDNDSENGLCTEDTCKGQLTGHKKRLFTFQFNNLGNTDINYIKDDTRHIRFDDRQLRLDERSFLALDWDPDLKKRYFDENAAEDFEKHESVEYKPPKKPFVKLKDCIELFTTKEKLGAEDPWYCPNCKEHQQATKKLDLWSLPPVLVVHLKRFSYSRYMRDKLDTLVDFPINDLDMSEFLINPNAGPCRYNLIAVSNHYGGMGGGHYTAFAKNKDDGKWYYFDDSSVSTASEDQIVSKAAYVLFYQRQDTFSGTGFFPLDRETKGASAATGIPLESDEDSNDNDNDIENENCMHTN
Outline: as §1

USP16 = USP16 (UniProt Q9Y5T5)
Outline: as §1

Measured: log2 ratio of Biotin-Ahx-Ub-VS probe labelling

Chain of USP10 (Q14694 whole entry): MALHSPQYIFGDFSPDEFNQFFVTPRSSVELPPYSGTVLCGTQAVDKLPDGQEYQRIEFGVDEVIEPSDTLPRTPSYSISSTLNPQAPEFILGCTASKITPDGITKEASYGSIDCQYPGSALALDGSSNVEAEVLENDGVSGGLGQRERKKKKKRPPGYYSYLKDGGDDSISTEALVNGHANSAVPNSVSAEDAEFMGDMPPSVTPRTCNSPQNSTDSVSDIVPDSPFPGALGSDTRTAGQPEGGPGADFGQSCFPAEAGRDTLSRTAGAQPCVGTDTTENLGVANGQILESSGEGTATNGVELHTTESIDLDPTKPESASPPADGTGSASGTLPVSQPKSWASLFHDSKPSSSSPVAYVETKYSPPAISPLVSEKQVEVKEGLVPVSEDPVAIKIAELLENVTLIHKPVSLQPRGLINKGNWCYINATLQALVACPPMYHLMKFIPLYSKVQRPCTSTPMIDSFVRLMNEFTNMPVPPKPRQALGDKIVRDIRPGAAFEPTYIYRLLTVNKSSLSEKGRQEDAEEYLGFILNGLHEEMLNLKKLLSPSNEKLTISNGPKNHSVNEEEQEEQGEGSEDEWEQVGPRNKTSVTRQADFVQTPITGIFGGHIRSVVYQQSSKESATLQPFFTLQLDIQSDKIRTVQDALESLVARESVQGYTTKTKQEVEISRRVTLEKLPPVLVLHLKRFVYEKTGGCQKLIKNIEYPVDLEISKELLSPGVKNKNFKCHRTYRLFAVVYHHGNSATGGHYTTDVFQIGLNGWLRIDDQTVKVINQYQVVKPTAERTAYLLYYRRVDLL
Chain of USP16 (Q9Y5T5 whole entry, looked up): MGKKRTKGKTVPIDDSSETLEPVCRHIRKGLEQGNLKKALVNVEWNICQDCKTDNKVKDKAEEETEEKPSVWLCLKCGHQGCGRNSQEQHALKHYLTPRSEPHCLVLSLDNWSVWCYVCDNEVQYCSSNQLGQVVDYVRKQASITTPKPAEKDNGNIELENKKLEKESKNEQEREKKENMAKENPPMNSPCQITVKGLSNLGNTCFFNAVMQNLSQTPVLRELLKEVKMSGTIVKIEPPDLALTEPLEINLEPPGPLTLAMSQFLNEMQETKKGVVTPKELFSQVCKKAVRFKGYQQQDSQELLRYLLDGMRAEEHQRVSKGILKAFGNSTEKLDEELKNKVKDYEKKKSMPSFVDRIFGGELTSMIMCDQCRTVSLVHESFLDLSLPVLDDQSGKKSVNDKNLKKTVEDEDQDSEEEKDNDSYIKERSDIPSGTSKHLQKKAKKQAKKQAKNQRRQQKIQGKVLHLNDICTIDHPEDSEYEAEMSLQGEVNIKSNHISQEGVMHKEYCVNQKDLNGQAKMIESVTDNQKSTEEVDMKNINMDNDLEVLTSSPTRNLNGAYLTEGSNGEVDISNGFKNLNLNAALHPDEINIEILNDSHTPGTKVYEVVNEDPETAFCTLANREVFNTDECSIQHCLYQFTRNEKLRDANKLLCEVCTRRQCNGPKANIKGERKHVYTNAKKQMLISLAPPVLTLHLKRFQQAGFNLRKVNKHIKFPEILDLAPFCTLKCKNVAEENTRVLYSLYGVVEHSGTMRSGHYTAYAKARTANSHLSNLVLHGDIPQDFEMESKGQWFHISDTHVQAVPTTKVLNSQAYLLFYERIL
Chain of UCHL1 (P09936 whole entry, looked up): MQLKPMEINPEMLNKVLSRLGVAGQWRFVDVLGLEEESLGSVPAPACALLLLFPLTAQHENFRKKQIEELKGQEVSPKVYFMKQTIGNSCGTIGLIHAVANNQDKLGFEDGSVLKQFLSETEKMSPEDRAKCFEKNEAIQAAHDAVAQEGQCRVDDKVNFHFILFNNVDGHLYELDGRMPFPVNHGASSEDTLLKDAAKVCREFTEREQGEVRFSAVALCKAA

Cc1cc(C2CCCN2C(=O)CCl)nn1C.Cl (stereo not given)
inactive: OTUD6B -0.252 | OTUD7B -0.142 | PRPF8 0.0171 | PSMD7 -0.218 | UCHL3 0.3 | UCHL5 -0.218 | USP10 -0.132 | USP15 -0.246 | USP16 -0.631
active: UCHL1 -1.54
